Test results reported in PubChem BioAssay AID1159580 (chemical genetic matrix, 2015).
The whole screen tested about 5,500 compounds, of which about 2,000 (36%) were called active. Not shown: some 18% with an inconclusive outcome. Cut-off read from the data, not from the text of the source: active = normalized growth mostly below about 0.91 (no sharp cut-off); inconclusive = no clear call, values can overlap the other calls; inactive = mostly above about 0.92. The list shows a part of the results.

Experiment: chemical genetic growth profiling, strain panel (AID 1159580);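 note: tested at 20 µM; growth read once vehicle control cultures reached saturation at 30 °C; 1 = growth at the plate median or of vehicle wells; lower values mean less growth of the strain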
Conditions: growth OD
[1] = S. cerevisiae deletion strains, locus YDL101C, strain DUN1, active compounds read low
[2] = S. cerevisiae deletion strains, locus YHR030C, strain SLT2, active compounds read low

Measured: normalized growth

FC(F)(F)c1cc(-c2ccc(Cl)cc2)n[nH]1
active: [2] 0.763 | S. cerevisiae deletion strains, locus YLR113W, strain HOG1, active compounds read low 0.701 | S. cerevisiae deletion strains, locus YPL256C, strain CLN2, active compounds read low 0.677
inactive: S. cerevisiae deletion strains, locus YAR019C, strain CDC15, active compounds read low 0.908 | S. cerevisiae deletion strains, locus YBL105C, strain PKC1, active compounds read low 0.923 | S. cerevisiae deletion strains, locus YBR135W, strain CKS1, active compounds read low 0.916 | S. cerevisiae deletion strains, locus YBR136W, strain MEC1, active compounds read low 0.918 | S. cerevisiae deletion strains, locus YBR160W, strain CDC28, active compounds read low 0.922 | S. cerevisiae deletion strains, locus YDL017W, strain CDC7, active compounds read low 0.931 | S. cerevisiae deletion strains, locus YDL028C, strain MPS1, active compounds read low 0.918 | [1] 0.926 | S. cerevisiae deletion strains, locus YDL108W, strain KIN28, active compounds read low 0.925 | S. cerevisiae deletion strains, locus YDL132W, strain cdc53, active compounds read low 0.917 | S. cerevisiae deletion strains, locus YDL214C, strain PRR2, active compounds read low 0.826 | S. cerevisiae deletion strains, locus YDR052C, strain DBF4, active compounds read low 0.927 | S. cerevisiae deletion strains, locus YDR054C, strain cdc34, active compounds read low 0.904 | S. cerevisiae deletion strains, locus YDR226W, strain ADK1, active compounds read low 0.921 | S. cerevisiae deletion strains, locus YDR477W, strain SNF1, active compounds read low 0.848 | S. cerevisiae deletion strains, locus YER123W, strain YCK3, active compounds read low 0.789 | S. cerevisiae deletion strains, locus YER133W, strain GLC7, active compounds read low 0.779 | S. cerevisiae deletion strains, locus YFL009W, strain cdc4, active compounds read low 0.908 | S. cerevisiae deletion strains, locus YFL029C, strain CAK1, active compounds read low 0.906 | S. cerevisiae deletion strains, locus YFR003C, strain YPI1, active compounds read low 0.92 | S. cerevisiae deletion strains, locus YFR019W, strain FAB1, active compounds read low 0.901 | S. cerevisiae deletion strains, locus YFR028C, strain CDC14, active compounds read low 0.909 | S. cerevisiae deletion strains, locus YGR040W, strain KSS1, active compounds read low 0.813 | S. cerevisiae deletion strains, locus YGR052W, strain FMP48, active compounds read low 0.834 | S. cerevisiae deletion strains, locus YGR092W, strain DBF2, active compounds read low 0.807 | S. cerevisiae deletion strains, locus YHR079C, strain IRE1, active compounds read low 0.803 | S. cerevisiae deletion strains, locus YHR082C, strain KSP1, active compounds read low 0.826 | S. cerevisiae deletion strains, locus YHR205W, strain SCH9, active compounds read low 0.842 | S. cerevisiae deletion strains, locus YIL147C, strain SLN1, active compounds read low 0.921 | S. cerevisiae deletion strains, locus YJL095W, strain BCK1, active compounds read low 0.74 | S. cerevisiae deletion strains, locus YJL128C, strain PBS2, active compounds read low 0.882 | S. cerevisiae deletion strains, locus YJL157C, strain FAR1, active compounds read low 0.813 | S. cerevisiae deletion strains, locus YJR016C, strain ILV3, active compounds read low 0.915 | S. cerevisiae deletion strains, locus YJR066W, strain TOR1 (second series), active compounds read low 0.948 | S. cerevisiae deletion strains, locus YJR066W, strain TOR1, active compounds read low 0.763 | S. cerevisiae deletion strains, locus YKL048C, strain ELM1, active compounds read low 0.857 | S. cerevisiae deletion strains, locus YKL067W, strain YNK1, active compounds read low 0.84 | S. cerevisiae deletion strains, locus YKL101W, strain HSL1, active compounds read low 0.836 | S. cerevisiae deletion strains, locus YKL193C, strain SDS22, active compounds read low 0.902 | S. cerevisiae deletion strains, locus YKL203C, strain TOR2, active compounds read low 0.819 | S. cerevisiae deletion strains, locus YLR133W, strain CKI1, active compounds read low 0.843 | S. cerevisiae deletion strains, locus YLR403W, strain SFP1, active compounds read low 0.74 | S. cerevisiae deletion strains, locus YML070W, strain DAK1, active compounds read low 0.789 | S. cerevisiae deletion strains, locus YMR001C, strain CDC5, active compounds read low 0.911 | S. cerevisiae deletion strains, locus YMR205C, strain PFK2 (second series), active compounds read low 0.846 | S. cerevisiae deletion strains, locus YMR277W, strain FCP1, active compounds read low 0.915 | S. cerevisiae deletion strains, locus YNL006W, strain LST8, active compounds read low 0.935 | S. cerevisiae deletion strains, locus YNL020C, strain ARK1, active compounds read low 0.841 | S. cerevisiae deletion strains, locus YNL161W, strain CBK1, active compounds read low 0.913 | S. cerevisiae deletion strains, locus YNL183C, strain NPR1, active compounds read low 0.756 | S. cerevisiae deletion strains, locus YNL207W, strain RIO2, active compounds read low 0.897 | S. cerevisiae deletion strains, locus YNL222W, strain SSU72, active compounds read low 0.91 | S. cerevisiae deletion strains, locus YNL307C, strain MCK1 (second series), active compounds read low 0.853 | S. cerevisiae deletion strains, locus YOL078W, strain AVO1, active compounds read low 0.903 | S. cerevisiae deletion strains, locus YOL136C, strain PFK27, active compounds read low 0.803 | S. cerevisiae deletion strains, locus YOR061W, strain CKA2, active compounds read low 0.869 | S. cerevisiae deletion strains, locus YOR119C, strain RIO1, active compounds read low 0.826 | S. cerevisiae deletion strains, locus YOR231W, strain MKK1, active compounds read low 0.747 | S. cerevisiae deletion strains, locus YOR329C, strain SCD5, active compounds read low 0.912 | S. cerevisiae deletion strains, locus YPL031C, strain PHO85, active compounds read low 0.824 | S. cerevisiae deletion strains, locus YPL153C, strain RAD53, active compounds read low 0.829 | S. cerevisiae deletion strains, locus YPL204W, strain HRR25, active compounds read low 0.798 | S. cerevisiae deletion strains, locus YPL209C, strain IPL1, active compounds read low 0.916 | S. cerevisiae deletion strains, locus YPR025C, strain CCL1, active compounds read low 0.917 | S. cerevisiae deletion strains, locus YPR106W, strain ISR1, active compounds read low 0.901 | S. cerevisiae deletion strains, locus YPR111W, strain DBF20, active compounds read low 0.892 | S. cerevisiae deletion strains, strain NNK1, active compounds read low 0.902 | S. cerevisiae deletion strains, strain TSCII, active compounds read low 0.911

CC(C)(C)c1cc(-c2cc(C(F)(F)F)[nH]n2)c2c(c1)C(C)(C)CC2
inactive: S. cerevisiae deletion strains, locus YAL013W, strain DEP1, active compounds read low 0.976 | S. cerevisiae deletion strains, locus YBR229C, strain ROT2, active compounds read low 1 | S. cerevisiae deletion strains, locus YCL061C, strain MRC1, active compounds read low 0.995 | [1] 1 | S. cerevisiae deletion strains, locus YDR150W, strain NUM1, active compounds read low 0.874 | S. cerevisiae deletion strains, locus YEL061C, strain CIN8, active compounds read low 1 | S. cerevisiae deletion strains, locus YGR078C, strain PAC10, active compounds read low 1 | [2] 1.09 | S. cerevisiae deletion strains, locus YHR087W, strain rtc3, active compounds read low 0.989 | S. cerevisiae deletion strains, locus YJR043C, strain POL32, active compounds read low 0.982 | S. cerevisiae deletion strains, locus YJR075W, strain HOC1, active compounds read low 0.966 | S. cerevisiae deletion strains, locus YLR039C, strain RIC1, active compounds read low 0.897 | S. cerevisiae deletion strains, locus YLR058C, strain SHM2 (second series), active compounds read low 1.01 | S. cerevisiae deletion strains, locus YLR085C, strain ARP6, active compounds read low 1.03 | S. cerevisiae deletion strains, locus YLR262C, strain YPT6, active compounds read low 0.891 | S. cerevisiae deletion strains, locus YML094W, strain GIM5, active compounds read low 0.998 | S. cerevisiae deletion strains, locus YMR219W, strain ESC1, active compounds read low 1 | S. cerevisiae deletion strains, locus YMR263W, strain SAP30, active compounds read low 0.974 | S. cerevisiae deletion strains, locus YMR307W, strain GAS1, active compounds read low 0.998 | S. cerevisiae deletion strains, locus YNL153C, strain GIM3, active compounds read low 0.997 | S. cerevisiae deletion strains, locus YNL298W, strain CLA4 (second series), active compounds read low 1.01 | S. cerevisiae deletion strains, locus YNL322C, strain KRE1, active compounds read low 0.993 | S. cerevisiae deletion strains, locus YNR030W, strain Alg12, active compounds read low 0.99 | S. cerevisiae deletion strains, locus YPL055C, strain LGE1, active compounds read low 0.985 | S. cerevisiae deletion strains, locus YPL241C, strain CIN2, active compounds read low 1 | S. cerevisiae deletion strains, locus YPR135W, strain CTF4, active compounds read low 0.881 | S. cerevisiae strains, strain wild type, active compounds read low 1.01
